# Bioassay records deposited in PubChem BioAssay by several laboratories.
# Only some compounds are listed: those with a hit (about 3.8% of all), similar ones and a draw of the others.
# NALP3 yeast inh – NALP3 inhibition in yeast; Yeast reconstituted NLRP3/ASC/caspase-1, beta-gal luminescence, 24 h; inhibition, % at 10 µM; AID 2825; 0.39% of 330,000 active;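 active = inhibition of 50% or more; inactive = inhibition below 50%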;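 note: plate controls were induced DMSO wells for no effect and uninduced yeast grown without galactose for full effect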
# CR mimetic SO – yeast age-related superoxide inhibition as caloric restriction mimetic; 0.18% of 330,000 active; S. cerevisiae aged cells, superoxide DHE fluorescence; active compounds read low; superoxide response (% of plate mean), % at 10 µM;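 active = superoxide response under a set limit, about three screen SD below normal, cut at about 65% in these data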;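 note: yeast aged for seven days with compound at 30 °C before DHE staining; 100% = average MFI of all compound-treated wells on the plate with controls excluded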
# tim10-1 inh – growth inhibitors of tim10-1 mutant yeast. S. cerevisiae tim10-1 ts strain growth, BacTiter-Glo, 24 h. inhibition, % at 20 µM. 2.2% of 330,000 active;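 active = inhibition of at least 40%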;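 note: mutant grown at 25 °C; 0% = DMSO wells with yeast and 100% = wells holding no yeast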
# tim23-1 inh – tim23-1 yeast growth inhibition | S. cerevisiae tim23-1 growth, BacTiter-Glo luminescence, 24 h | inhibition, % at 20 µM | 1.3% of 330,000 active | AID 463212;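 active = growth inhibition of the mutant yeast at or above 50%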;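 note: temperature-sensitive mutant grown at 25 °C; plate controls were DMSO-treated mutant yeast for no effect and medium wells lacking yeast for full effect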
# TIM10 inh – inhibits growth of TIM10 yeast strain. S. cerevisiae TIM10 strain growth, BacTiter-Glo luminescence, 24 h. inhibition, % at 10 µM. 1.4% of 330,000 active. AID 463195;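 active = inhibition of 40% or more at the single tested concentration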;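 note: wild-type TIM10 isogenic control strain grown at permissive 25 °C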
# tim10-1 conf – tim10-1 yeast growth inhibition, confirmed; shares compounds with tim10-1 inh; S. cerevisiae tim10-1 ts strain growth, BacTiter-Glo, 24 h; inhibition, % at 20 µM; 56% of 7,400 active; AID 463213;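 active = inhibition of yeast growth at or above a set limit in either of two repeat tests at 20 µM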;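 note: tim10-1 mutant grown at permissive 25 °C to find synthetic lethal compounds; 0% = DMSO yeast wells and 100% = medium wells without yeast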
# Starred values were filed as active, the others as inactive; x = no result shown.
SMILES,NALP3 yeast inh,CR mimetic SO,tim10-1 inh,tim23-1 inh,TIM10 inh,tim10-1 conf
COc1ccc(Cn2c(-c3ccco3)nc3c(c(=O)c4ccccc4n3C)c2=O)cc1,4,116,19,21,14,x
COc1ccc(/C(N)=N/OC(=O)Cc2ccc(C)cc2)cc1OC,30,77,19,21,9,x
C=C(C)CNC(=S)NN=C1c2ccccc2-c2ccccc21,25,109,31,32,19,x
CCc1nnc(NC(=O)CSc2nnc(C)c(=O)n2N)s1,18,112,6,-6,0,x
CCOC(=O)c1c(C)[nH]c(C(C)=NNC(=O)c2cccs2)c1C,13,88,9,6,17,x
COc1cc(SC)ccc1C(=O)Nc1ccncc1,35,88,3,16,13,x
COc1ccc(C(=O)C2CCCN(C(=O)Cn3nc(C)cc3C)C2)cc1F (configuration not stated),-4,107,-4,0,-3,x
COc1ccc(N2CCN(c3cc(C)nc4ccc(OC)cc34)CC2)cc1,22,93,43*,25,13,8
CCC1CCCCN1S(=O)(=O)c1ccc(NC(=O)c2nc(S(C)(=O)=O)ncc2Cl)cc1 (configuration not stated),-2,100,54*,38,24,9
CCN(CC)CCCNC(=O)c1cc2c(Cl)nc3ccccc3c2s1,30,95,20,6,-2,x
Cc1cc(C)c(C)c(S(=O)(=O)ON2C(=O)c3ccccc3C2=O)c1C,23,106,59*,36,27,61*
COc1ccccc1C(=O)Nc1cc(C)on1,25,110,2,10,-3,x
O=C(NC1CCCc2ccccc21)N[C@@H](Cc1ccccc1)C(=O)O (some centres not stated),-1,96,19,11,5,x
COc1ccc2nc(N3CCC(C)CC3)c(C#N)cc2c1,5,88,46*,21,3,9
O=C(COC(=O)C12CC3CC(CC(C3)C1)C2)NC12CC3CC(CC(C3)C1)C2,19,90,41*,28,38,39*
CCc1ccc(N(CC(=O)NCc2ccc3c(c2)OCO3)C(=O)c2csnn2)cc1,14,109,-5,3,8,x
Cc1ccccc1-n1c(SCc2ccccn2)nc2n[nH]c(C)c2c1=N,16,90,40*,38,18,38*
Cc1ccc(-c2cc(-c3ccccc3)c3c(N)c(S(C)(=O)=O)sc3n2)cc1,11,94,49*,24,34,43*
CSc1ccc(-c2nc3cnccn3c2Nc2ccc3c(c2)OCO3)cc1,22,92,46*,34,27,43*
N#Cc1ccc(OCC(=O)NC2CCCCCC2)cc1,25,99,17,35,17,x
O=C1/C(=C\c2ccc(O)cc2)SC(=S)N1/N=C/c1ccc(O)cc1,12,85,41*,35,24,39*
O=C(CSc1ccc(C(F)(F)F)cn1)Nc1ccccc1,6,92,-11,6,2,x
COc1ccc(OC)c(/C=C/C(=O)N2C(=O)c3cccc(N)c3C2=O)c1,7,105,42*,46,39,31*
COc1ccc(-c2c(C)nn3c(NC4CCCC4)cc(C)nc23)cc1OC,2,103,44*,42,9,23
Brc1ccc(C2=Nc3cccc4cccc(c34)N2)o1,14,99,25,13,15,x
SMILES,NALP3 yeast inh,CR mimetic SO,tim10-1 inh,tim23-1 inh,TIM10 inh,tim10-1 conf
O=C(/C=C(/c1ccc(Cl)cc1)n1cncn1)c1ccccc1,-2,97,43*,36,19,31*
O=C(CNCc1ccccc1Cl)Nc1ccc2c(c1)OCCO2,0,87,10,19,-19,x
CCOC(=O)N1CCN(C(=O)CC(C)S(=O)(=O)c2cc3c(cc2C)NC(=O)CO3)CC1 (configuration not stated),11,102,23,15,-5,x
CCC(C)NC(=O)Cn1c(-c2ccccc2)cc(C(C)=O)c1C (configuration not stated),5,131,10,2,-1,x
O=S(=O)(c1ccc(-c2csc(-c3cccnc3)n2)cc1)N1CCOCC1,-50,103,42*,24,16,23
CCCN(CCC)S(=O)(=O)c1ccc(C(=O)Nc2nnc(-c3cc(OC)cc(OC)c3)o2)cc1,13,119,41*,-5,22,8
CNc1nc(Nc2ccccc2)nc(OCC(F)(F)F)n1,9,92,7,-21,15,x
CCOC(=O)c1c(N2C(=O)Nc3cc(Cl)c(Cl)cc3N2O)sc2c1CCCCC2,1,102,25,23,10,x
COc1cc(NC(=O)CCc2nnc3ccc(N4CCN(C)CC4)nn23)cc(OC)c1,1,90,8,1,-1,x
O=C(CSCc1ccc(F)cc1)N1CCN(c2ccccc2)CC1,20,109,30,21,2,x
N/C(=N\OC(=O)CCCc1ccccc1)c1cccc([N+](=O)[O-])c1,-7,104,46*,32,35,42*
COc1ccccc1-c1ccc(/C=C2\C=CC(=O)O2)o1,17,91,48*,23,27,36*
O=C(N1CCC(n2nc(-c3ccccc3)oc2=O)CC1)C1(c2ccc(Cl)cc2)CC1,22,114,53*,43,26,2
Cc1cccc(C2=NNC(=O)C(c3ccc(Cl)cc3)C2)c1 (configuration not stated),-42,109,60*,38,29,45*
O=C(COC(=O)c1nc(Cl)ccc1Cl)NC1CCCCCC1,29,104,28,24,6,x
O=C(COc1coc(CN2CCc3ccccc32)cc1=O)Nc1ccc([N+](=O)[O-])cc1,1,89,7,12,5,x
O=C(NCc1ccco1)/C(=C\c1ccco1)NC(=O)c1ccco1,6,90,1,7,-7,x
COc1ccccc1NC(=O)CN1CCN(CC(=O)Nc2ccc(F)cc2F)CC1,26,x,12,13,0,x
COc1ccc(N(CC(=O)Nc2ccc(C)c(C)c2)S(=O)(=O)c2c(C)noc2C)cc1,-8,127,45*,44,13,8
COc1cccc(N2C(=O)c3ccncc3C2=O)c1,10,108,15,-8,-18,x
COc1ccc(-c2ccc3oc(-c4ccc(OC)cc4)c(-c4ccc(OC)cc4)c3c2)cc1,-3,x,11,-2,-6,x
CC(=O)Nc1ccc(NC(=O)CS(=O)(=O)c2cn(CC(=O)N3CCCC3)c3ccccc23)cc1,9,82,-5,-8,5,x
